From paper PMC5540273 (PLoS ONE, 2017) come the findings set out here.

Test systems include FGFR1; FGFR2; FGFR3; FGFR4; FGR; FLT1; FLT3-autoinhibited; FLT3; FLT4; FRK; FYN; GAK; GRK1; GRK4; GRK7; GSK3A; GSK3B.
Common to all, as to details: concentration: 1 μM,replicates: in singlicate; n = 1
The subject of another assay is T1, GCN2(Kin.Dom.2,S808G).
T1 construct: gene EIF2AK4

A further assay has as its system T2, GRK2.
T2 construct: gene ADRBK1

Another assay has as its system T3, GRK3.
T3 construct: gene ADRBK2
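Note: KINOMEscan kinase panel screen.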

On to `CN(C)CCOc1ccc(-c2cc(-c3c[nH]nc3-c3ccccn3)ccn2)cc1` [GW835314], for which the “%Inh” value in the assay on FGFR1 is on record as 47%; in the assay with FGFR2, 17%; in the assay on FGFR3, 31%; with FGFR4 it was 8%; in the assay on FGR, 7%; in the assay with FLT1, 0%. For the same compound, the “%Inh” value in the assay with FLT3-autoinhibited was determined as 35%; in the assay with FLT3, 59%; in the assay on FLT4 it was 11%; in the assay on FRK it was 10%; in the assay with FYN, 15%; with GAK it was 75%. Moreover, the “%Inh” value in the assay on GCN2(Kin.Dom.2,S808G) stood at 0%; in the assay with GRK1, 17%; in the assay with GRK2, 0%; in the assay with GRK3, 12%; in the assay with GRK4, 3%; in the assay on GRK7, 0%. In addition, the “%Inh” value with GSK3A was found to be 0%; with GSK3B, 7%.

Consider `CC(C)N1C(=O)Cc2cc(Nc3ncc(C(F)(F)F)c(NCc4cccc(S(C)(=O)=O)c4)n3)ccc21`, for which the “%Inh” value turned out to be 38% in the assay with FGFR1; 52% with FGFR2; 43% in the assay on FGFR3; 16% with FGFR4; 5% with FGR; 62% with FLT1. Besides, the “%Inh” value in the assay with FLT3-autoinhibited was found to be 57%; in the assay with FLT3, 97.6%; in the assay with FLT4 it was 89%; in the assay on FRK, 0%; with FYN it was 4%; with GAK it was 14%. In addition, the “%Inh” value in the assay with GCN2(Kin.Dom.2,S808G) is recorded as 17%; with GRK1, 25%; in the assay with GRK2, 0%; in the assay on GRK3, 4%; with GRK4 it was 28%; in the assay on GRK7 it was 10%. Further, the “%Inh” value in the assay on GSK3A turned out to be 47%; in the assay on GSK3B, 0%.

`Cl.Cl.Nc1nc(-c2ccc3c(N)n[nH]c3c2)cc(N2CCCC(NC(=O)c3ccccc3)C2)n1` (centres unmarked) [GSK2286775]: the “%Inh” value stood at 0% in the assay with FGFR1; 0% in the assay on FGFR2; 11% with FGFR3; 0% in the assay with FGFR4; 8% with FGR; 16% in the assay on FLT1. For the same compound, the “%Inh” value with FLT3-autoinhibited was found to be 2%; in the assay on FLT3 it was 0%; in the assay with FLT4, 0%; in the assay with FRK, 0%; with FYN it was 34%; in the assay on GAK it was 2%. In addition, the “%Inh” value with GCN2(Kin.Dom.2,S808G) came to 0%; with GRK1, 0%; in the assay on GRK2, 0%; in the assay with GRK3 it was 19%; with GRK4 it was 55%; in the assay with GRK7, 0%. Moreover, the “%Inh” value with GSK3A stood at 0%; with GSK3B, 15%.

Turning to `Cc1ccc2c(-c3ccncc3)c(-c3ccc(F)cc3)nn2c1.Cl` [GW461484], the “%Inh” value with FGFR1 is 14%; in the assay on FGFR2, 12%; in the assay with FGFR3, 4%; with FGFR4, 4%; with FGR, 0%; in the assay with FLT1, 5%. For the same compound, the “%Inh” value with FLT3-autoinhibited worked out at 0%; in the assay on FLT3, 37%; with FLT4, 0%; in the assay on FRK, 20%; in the assay with FYN, 26%; in the assay with GAK it was 84%. Moreover, the “%Inh” value is on record as 28% in the assay with GCN2(Kin.Dom.2,S808G); 0% in the assay with GRK1; 0% in the assay on GRK2; 0% with GRK3; 0% in the assay with GRK4; 66% in the assay on GRK7. Moreover, the “%Inh” value with GSK3A was 26%; in the assay on GSK3B, 16%.

For the compound `CNC(=O)c1ccccc1Sc1ccc2c(/C=C/c3ccccn3)n[nH]c2c1`, the “%Inh” value in the assay on FGFR2 is listed as 86%; with FGFR3, 81%; with FGFR4 it was 12%; with FGR it was 85%; with FLT1, 99.6%; in the assay on FLT3-autoinhibited it was 15%. Moreover, the “%Inh” value with FLT3 was determined as 0%; in the assay with FLT4 it was 100%; in the assay on FRK, 0%; in the assay on FYN, 14%; in the assay on GAK, 10%; in the assay with GCN2(Kin.Dom.2,S808G), 0%. For the same compound, the “%Inh” value with GRK1 was found to be 25%; in the assay with GRK2 it was 22%; with GRK3, 44%; with GRK4, 11%; in the assay on GRK7 it was 0%; in the assay with GSK3A it was 0%. In addition, the “%Inh” value with GSK3B is on record as 9%.

As to `C[C@@H]1CCN(C(=O)CC#N)C[C@@H]1N(C)c1ncnc2[nH]ccc12`, the “%Inh” value in the assay with FGFR1 was found to be 0%; in the assay on FGFR2, 0%; in the assay on FGFR3 it was 0%; in the assay on FGFR4, 0%; in the assay on FGR, 1%; with FLT1, 0%. The “%Inh” value is 0% with FLT3-autoinhibited; 0% with FLT3; 0% with FLT4; 0% in the assay on FRK; 8% in the assay with FYN; 19% in the assay on GAK. Further, the “%Inh” value is given as 0% in the assay on GCN2(Kin.Dom.2,S808G); 15% in the assay with GRK1; 0% with GRK2; 0% in the assay with GRK3; 0% in the assay on GRK4; 25% in the assay with GRK7. In addition, the “%Inh” value in the assay with GSK3A and in the assay with GSK3B was 0% each time.

In the case of `Cc1cc2cn[nH]c2cc1-c1cccc2c(N)c(C(N)=O)nnc12`, the “%Inh” value is listed as 35% with FGFR1; 0% in the assay on FGFR2; 0% with FGFR3; 0% with FGFR4; 50% with FGR; 0% in the assay on FLT1. In addition, the “%Inh” value is on record as 19% in the assay with FLT3-autoinhibited; 10% in the assay on FLT3; 2% in the assay with FLT4; 31% with FRK; 20% in the assay with FYN; 34% in the assay on GAK. Moreover, the “%Inh” value in the assay with GCN2(Kin.Dom.2,S808G) is 0%; in the assay on GRK1 it was 23%; in the assay on GRK2, 1%; with GRK3, 27%; in the assay with GRK4 it was 28%; in the assay on GRK7 it was 0%. In addition, the “%Inh” value in the assay on GSK3A was 0%; with GSK3B it was 23%.

Regarding `CCN(CC)CCOc1ccc(Nc2ncc3cc(-c4c(Cl)cccc4Cl)c(=O)n(C)c3n2)cc1` [SB-601273], the “%Inh” value in the assay with FGFR1 was 99.9%; in the assay on FGFR2 it was 100%; in the assay on FGFR3, 100%; in the assay with FGFR4 it was 97.9%; with FGR it was 100%; in the assay on FLT1, 99%. In addition, the “%Inh” value in the assay on FLT3-autoinhibited is listed as 65%; in the assay with FLT3, 98.7%; with FLT4 it was 95.8%; in the assay with FRK it was 100%; in the assay with FYN it was 100%; in the assay on GAK, 97%. Moreover, the “%Inh” value in the assay on GCN2(Kin.Dom.2,S808G) came out at 100%; in the assay with GRK1, 6%; in the assay on GRK2, 29%; with GRK3, 57%; in the assay with GRK4, 0%; in the assay with GRK7, 0%. The “%Inh” value was 17% in the assay on GSK3A and 0% in the assay on GSK3B.

With `O=C(NCCNc1ccnc(NCc2ccc(F)cc2)n1)c1cc2ccccc2s1` [GSK1379944], the “%Inh” value in the assay with FGFR1 stood at 6%; in the assay with FGFR2, 10%; in the assay on FGFR3, 20%; in the assay with FGFR4, 79%; with FGR it was 29%; in the assay with FLT1, 27%. For the same compound, the “%Inh” value with FLT3-autoinhibited is 0%; in the assay on FLT3, 0%; in the assay with FLT4 it was 1%; with FRK, 15%; in the assay with FYN, 17%; with GAK, 33%. Also, the “%Inh” value came out at 6% with GCN2(Kin.Dom.2,S808G); 0% in the assay with GRK1; 0% in the assay on GRK2; 34% with GRK3; 0% in the assay with GRK4; 0% in the assay with GRK7. The “%Inh” value with GSK3A is on record as 6%; in the assay with GSK3B it was 78%.
